Several values for one entry are separate records, joined by “and”; a condition that tells them apart may be missing. Equal values may be shown once. For some assays here: Potency and affinity values are given separately.
Key:
Parameters in all cases: scale not given: direction of the effect not stated beside the values
[1] = target: Protein translocase subunit SecA (Escherichia coli (strain K12)) (UniProt P10408); assay: Assay to Identify E. coli SecA ATPase Inhibitors; assay type: functional; details: 30 µM
[2] = target: T1, Ubiquitin-activating enzyme e1, putative (Leishmania donovani (strain BPK282A1)) (UniProt E9BSI1); assay: Leishmania donovani Ubiquitin Activating Enzyme (LdE1); assay type: functional; details: 30 µM
T1 sequence (whole entry): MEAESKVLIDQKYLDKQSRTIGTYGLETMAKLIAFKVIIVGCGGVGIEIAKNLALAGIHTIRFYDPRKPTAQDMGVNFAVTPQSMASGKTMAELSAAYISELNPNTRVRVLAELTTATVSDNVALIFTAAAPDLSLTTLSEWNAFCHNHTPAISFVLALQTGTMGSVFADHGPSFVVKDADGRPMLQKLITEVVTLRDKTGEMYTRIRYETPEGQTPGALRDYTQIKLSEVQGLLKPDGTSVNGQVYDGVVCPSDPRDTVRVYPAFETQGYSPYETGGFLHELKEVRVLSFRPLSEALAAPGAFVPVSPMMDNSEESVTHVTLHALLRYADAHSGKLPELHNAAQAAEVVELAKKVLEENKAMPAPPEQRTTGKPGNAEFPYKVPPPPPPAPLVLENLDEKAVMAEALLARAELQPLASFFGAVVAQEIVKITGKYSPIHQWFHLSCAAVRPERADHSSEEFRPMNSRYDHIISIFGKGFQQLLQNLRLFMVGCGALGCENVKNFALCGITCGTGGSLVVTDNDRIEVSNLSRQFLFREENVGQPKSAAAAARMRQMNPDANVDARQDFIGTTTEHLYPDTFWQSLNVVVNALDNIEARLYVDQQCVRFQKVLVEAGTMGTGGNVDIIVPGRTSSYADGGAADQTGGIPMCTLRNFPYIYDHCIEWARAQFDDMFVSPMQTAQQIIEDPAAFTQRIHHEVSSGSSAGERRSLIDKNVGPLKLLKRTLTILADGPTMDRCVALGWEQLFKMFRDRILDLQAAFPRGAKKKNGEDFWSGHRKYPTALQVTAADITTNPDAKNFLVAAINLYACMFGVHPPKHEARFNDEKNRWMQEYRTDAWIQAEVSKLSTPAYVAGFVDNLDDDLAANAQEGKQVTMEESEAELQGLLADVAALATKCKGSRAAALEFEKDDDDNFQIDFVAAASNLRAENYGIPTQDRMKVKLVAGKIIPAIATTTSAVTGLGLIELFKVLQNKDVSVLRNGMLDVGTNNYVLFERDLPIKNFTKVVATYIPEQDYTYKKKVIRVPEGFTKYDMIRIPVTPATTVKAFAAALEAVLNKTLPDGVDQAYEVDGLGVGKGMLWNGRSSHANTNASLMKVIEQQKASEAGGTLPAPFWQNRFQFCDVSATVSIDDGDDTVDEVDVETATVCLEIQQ

[3] = target: T2, Aspartate--tRNA(Asp/Asn) ligase (Mycobacterium tuberculosis (strain ATCC 25618 / H37Rv)) (UniProt P9WFW3); assay: Assay for Asp RNA synthetase-1 from Mycobacterium tuberculosis; assay type: functional; details: 30 µM; further: in the data most compounds retested in dose-response had high values
T2 sequence (whole entry): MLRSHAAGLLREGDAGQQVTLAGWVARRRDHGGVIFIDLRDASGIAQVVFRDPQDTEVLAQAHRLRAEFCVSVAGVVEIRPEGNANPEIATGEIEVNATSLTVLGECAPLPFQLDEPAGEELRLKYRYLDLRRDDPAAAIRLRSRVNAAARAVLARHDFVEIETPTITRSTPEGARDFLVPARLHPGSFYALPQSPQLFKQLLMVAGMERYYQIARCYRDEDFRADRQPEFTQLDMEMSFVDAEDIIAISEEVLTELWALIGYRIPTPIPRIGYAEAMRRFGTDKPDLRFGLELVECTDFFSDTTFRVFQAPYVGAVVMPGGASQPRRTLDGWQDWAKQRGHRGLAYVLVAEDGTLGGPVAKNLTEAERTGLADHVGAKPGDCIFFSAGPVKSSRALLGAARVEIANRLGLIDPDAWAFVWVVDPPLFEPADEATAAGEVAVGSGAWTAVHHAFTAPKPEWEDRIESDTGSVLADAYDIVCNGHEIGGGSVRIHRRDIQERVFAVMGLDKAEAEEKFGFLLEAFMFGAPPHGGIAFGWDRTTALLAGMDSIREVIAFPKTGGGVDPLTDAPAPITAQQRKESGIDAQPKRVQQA

[4] = target: AMP-activated protein kinase, AMPK (Homo sapiens) (UniProt P54646+O43741+P54619+Q9UGJ0+Q9Y478+Q13131+Q9UGI9); assay: AMP-dependent Kinase enzyme assay. An in vitro enzyme assay that detects ADP turnover that is directly proportional to AMPK activity. This uses naive AMPK that is activated during the assay with MK-8722; assay type: functional; details: 30 µM
[5] = target: Sialic acid-binding Ig-like lectin 9 (Homo sapiens) (UniProt Q9Y336); assay: Hs-Siglec9 ALPHAscreen SOP 20170721; details: 10 µM
[6] = tested on: Trypanosoma cruzi; assay: Trypanosoma cruzi phosphomannomutase and mannose-1-phosphate guanylyltransferase assay; assay type: functional; details: 10 µM
[7] = target: T3, Arginase-2, mitochondrial (Homo sapiens) (UniProt P78540); assay: in vitro enzyme assay to detect the production of urea directly proportional to the activity of Arginase II; assay type: functional; further: in the data most compounds retested in dose-response had high values
T3 sequence (whole entry): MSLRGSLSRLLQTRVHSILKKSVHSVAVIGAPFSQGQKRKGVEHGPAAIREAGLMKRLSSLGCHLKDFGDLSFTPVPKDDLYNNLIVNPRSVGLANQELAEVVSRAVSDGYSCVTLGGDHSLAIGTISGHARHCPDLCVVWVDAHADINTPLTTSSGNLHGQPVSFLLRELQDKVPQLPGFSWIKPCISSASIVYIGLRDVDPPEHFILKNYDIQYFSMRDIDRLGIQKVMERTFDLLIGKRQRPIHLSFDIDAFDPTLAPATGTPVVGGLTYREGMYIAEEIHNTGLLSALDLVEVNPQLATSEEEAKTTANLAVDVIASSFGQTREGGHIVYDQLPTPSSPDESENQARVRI

[8] = target: T4, Proteasome subunit beta (Trypanosoma cruzi) (UniProt O96673); assay: Trypanosoma cruzi proteasome chymotrypsin-like activity (TcProtChymo) assay.; further: in the data most compounds retested in dose-response had high values; assay type: functional; details: 9.37 µM
T4 sequence (whole entry): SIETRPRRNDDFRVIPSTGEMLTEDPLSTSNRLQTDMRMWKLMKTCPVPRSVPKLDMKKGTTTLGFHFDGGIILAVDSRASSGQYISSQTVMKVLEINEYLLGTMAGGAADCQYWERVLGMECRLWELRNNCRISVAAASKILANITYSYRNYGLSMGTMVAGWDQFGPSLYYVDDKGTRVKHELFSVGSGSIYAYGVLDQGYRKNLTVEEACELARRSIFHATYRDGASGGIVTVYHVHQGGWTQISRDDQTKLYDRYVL

[9] = species on record: Homo sapiens; assay: To identify inhibition of the IFN signalling (Jak-Stat) pathway via expression of an eGFP reporter gene under the control of an IFN-stimulated response element (ISRE) containing MxA promoter.; assay type: functional; details: 30 µM
[10] = target: Shiga toxin 2 (Escherichia coli O157:H7) (UniProt P09385+P09386); assay: E. coli 0.157:H7 Shiga Toxin SOP - stx2 screening assay; assay type: functional; details: 30 µM
[11] = target: T5, Tyrosyl-tRNA synthetase, putative (Trypanosoma cruzi (strain CL Brener)) (UniProt Q4DSP6); assay: Trypanosoma cruzi tyrosyl tRNA synthetase (TcYRS) _High Tyrosine SOP; assay type: functional; details: 30 µM; further: in the data most compounds retested in dose-response had high values
T5 sequence (whole entry): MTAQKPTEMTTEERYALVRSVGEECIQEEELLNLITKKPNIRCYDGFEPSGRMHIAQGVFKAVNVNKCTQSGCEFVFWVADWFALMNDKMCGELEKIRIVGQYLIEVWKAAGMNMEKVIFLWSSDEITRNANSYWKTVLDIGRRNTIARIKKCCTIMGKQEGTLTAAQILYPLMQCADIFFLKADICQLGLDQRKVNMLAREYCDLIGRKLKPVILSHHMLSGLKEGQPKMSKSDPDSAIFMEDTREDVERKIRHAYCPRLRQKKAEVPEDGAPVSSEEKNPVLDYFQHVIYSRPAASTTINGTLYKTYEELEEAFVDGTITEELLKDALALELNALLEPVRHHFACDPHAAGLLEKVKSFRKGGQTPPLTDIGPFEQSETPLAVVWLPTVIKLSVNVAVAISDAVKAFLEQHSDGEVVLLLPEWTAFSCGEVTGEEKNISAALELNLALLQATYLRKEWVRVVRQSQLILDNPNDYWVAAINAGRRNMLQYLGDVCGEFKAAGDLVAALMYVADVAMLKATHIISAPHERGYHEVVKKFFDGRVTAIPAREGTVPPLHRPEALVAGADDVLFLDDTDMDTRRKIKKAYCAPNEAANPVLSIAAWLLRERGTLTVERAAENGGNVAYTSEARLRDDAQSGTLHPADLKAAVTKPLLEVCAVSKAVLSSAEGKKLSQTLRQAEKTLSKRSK

[12] = target: T5, Tyrosyl-tRNA synthetase, putative (Trypanosoma cruzi (strain CL Brener)); assay: Trypanosoma cruzi tyrosyl tRNA synthetase (TcYRS) SOP; assay type: functional; details: 30 µM
[13] = target: Chromo domain-containing protein 1 (Saccharomyces cerevisiae (strain ATCC 204508 / S288c) (Baker's yeast)) (UniProt P32657); assay: ScCHD-1 Enzyme Inhibition Assay; assay type: functional; details: 30 µM; further: in the data most compounds retested in dose-response had high values
[14] = tested on: N/A; assay: Trypanosoma cruzi proteasome luciferase counter-screen; assay type: functional; details: 9.37 µM

Chromo domain-containing protein 1 (Saccharomyces cerevisiae (strain ATCC 204508 / S288c) (Baker's yeast)), sequence (P32657 whole entry, the tested form may be a part): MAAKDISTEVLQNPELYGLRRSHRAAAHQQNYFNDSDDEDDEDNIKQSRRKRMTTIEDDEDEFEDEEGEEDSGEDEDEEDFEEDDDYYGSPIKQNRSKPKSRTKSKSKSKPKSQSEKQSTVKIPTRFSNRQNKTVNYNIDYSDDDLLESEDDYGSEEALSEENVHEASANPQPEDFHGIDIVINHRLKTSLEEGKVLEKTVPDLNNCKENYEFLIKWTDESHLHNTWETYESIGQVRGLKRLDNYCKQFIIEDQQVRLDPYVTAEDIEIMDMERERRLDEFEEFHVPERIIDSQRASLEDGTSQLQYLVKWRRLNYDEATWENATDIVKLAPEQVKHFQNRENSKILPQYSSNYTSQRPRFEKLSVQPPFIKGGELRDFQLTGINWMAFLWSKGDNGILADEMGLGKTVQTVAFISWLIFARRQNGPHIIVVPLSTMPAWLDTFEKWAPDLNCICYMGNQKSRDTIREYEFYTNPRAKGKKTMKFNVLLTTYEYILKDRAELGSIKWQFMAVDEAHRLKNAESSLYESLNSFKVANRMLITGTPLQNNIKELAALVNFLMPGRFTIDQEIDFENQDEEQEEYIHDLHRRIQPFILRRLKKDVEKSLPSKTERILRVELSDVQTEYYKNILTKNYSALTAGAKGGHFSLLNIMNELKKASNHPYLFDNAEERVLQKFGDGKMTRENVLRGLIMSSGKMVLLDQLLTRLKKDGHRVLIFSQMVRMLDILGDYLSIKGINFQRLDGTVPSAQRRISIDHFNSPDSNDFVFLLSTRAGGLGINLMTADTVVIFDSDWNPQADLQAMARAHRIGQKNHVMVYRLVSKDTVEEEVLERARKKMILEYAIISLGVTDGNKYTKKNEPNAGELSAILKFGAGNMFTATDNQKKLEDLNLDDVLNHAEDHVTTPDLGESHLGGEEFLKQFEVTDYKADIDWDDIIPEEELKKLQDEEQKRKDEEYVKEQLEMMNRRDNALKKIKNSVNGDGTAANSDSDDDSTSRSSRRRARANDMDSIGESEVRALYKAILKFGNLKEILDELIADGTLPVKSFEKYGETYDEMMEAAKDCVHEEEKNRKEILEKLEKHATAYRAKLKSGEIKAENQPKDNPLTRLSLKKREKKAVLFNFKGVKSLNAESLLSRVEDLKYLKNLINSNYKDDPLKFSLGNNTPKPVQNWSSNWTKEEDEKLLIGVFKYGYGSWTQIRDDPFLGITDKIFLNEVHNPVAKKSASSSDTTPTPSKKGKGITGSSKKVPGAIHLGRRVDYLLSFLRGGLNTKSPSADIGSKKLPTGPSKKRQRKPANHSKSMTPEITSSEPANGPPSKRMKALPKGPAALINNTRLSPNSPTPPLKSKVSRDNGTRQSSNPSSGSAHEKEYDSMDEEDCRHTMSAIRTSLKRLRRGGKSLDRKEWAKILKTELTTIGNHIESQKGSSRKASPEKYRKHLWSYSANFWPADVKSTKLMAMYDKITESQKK
Protein translocase subunit SecA (Escherichia coli (strain K12)), sequence (P10408 whole entry): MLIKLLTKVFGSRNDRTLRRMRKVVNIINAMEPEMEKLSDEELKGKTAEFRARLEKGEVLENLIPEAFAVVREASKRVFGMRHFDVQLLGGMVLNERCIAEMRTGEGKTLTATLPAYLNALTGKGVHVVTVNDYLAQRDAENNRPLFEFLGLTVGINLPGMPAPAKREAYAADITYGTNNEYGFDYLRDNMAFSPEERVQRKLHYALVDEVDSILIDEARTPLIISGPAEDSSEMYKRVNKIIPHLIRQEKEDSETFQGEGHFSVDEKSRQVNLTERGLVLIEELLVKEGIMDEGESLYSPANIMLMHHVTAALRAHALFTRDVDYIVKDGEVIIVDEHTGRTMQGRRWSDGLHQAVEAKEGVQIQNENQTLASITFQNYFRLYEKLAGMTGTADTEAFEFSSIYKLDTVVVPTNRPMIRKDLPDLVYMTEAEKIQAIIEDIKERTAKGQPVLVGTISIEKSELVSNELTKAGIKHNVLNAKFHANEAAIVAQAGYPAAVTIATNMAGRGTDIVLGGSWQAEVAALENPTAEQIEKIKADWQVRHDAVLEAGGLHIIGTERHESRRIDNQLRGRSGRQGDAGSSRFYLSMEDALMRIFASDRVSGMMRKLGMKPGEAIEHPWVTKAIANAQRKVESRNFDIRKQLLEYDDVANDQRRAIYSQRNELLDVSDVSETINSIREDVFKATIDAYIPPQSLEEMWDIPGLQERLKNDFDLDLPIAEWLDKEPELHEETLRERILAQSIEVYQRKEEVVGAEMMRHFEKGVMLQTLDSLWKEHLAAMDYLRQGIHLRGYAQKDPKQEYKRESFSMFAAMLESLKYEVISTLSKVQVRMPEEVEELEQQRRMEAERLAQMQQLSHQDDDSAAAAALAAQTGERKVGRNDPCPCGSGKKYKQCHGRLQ
Sialic acid-binding Ig-like lectin 9 (Homo sapiens), sequence (Q9Y336 whole entry): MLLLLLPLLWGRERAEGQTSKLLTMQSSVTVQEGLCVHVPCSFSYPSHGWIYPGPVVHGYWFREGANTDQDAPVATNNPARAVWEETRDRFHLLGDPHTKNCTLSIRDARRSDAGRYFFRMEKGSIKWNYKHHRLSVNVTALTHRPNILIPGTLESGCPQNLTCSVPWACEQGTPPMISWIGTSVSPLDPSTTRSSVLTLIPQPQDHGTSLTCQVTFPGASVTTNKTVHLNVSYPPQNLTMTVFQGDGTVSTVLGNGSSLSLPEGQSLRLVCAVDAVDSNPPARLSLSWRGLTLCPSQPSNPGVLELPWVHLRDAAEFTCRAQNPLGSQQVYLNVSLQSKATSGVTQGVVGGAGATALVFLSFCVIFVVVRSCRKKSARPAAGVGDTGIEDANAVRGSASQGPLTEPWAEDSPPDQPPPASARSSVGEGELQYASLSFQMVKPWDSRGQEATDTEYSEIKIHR

SMILES	Percent Effect [1] [%]	Percent Effect [2] [%]	Percent Effect [3] [%]	Percent Effect [4] [%]	Percent Effect [5] [%]	Percent Effect [6] [%]	Percent Effect ([7]; 33.3 µM) [%]	Percent Effect [8]	Percent Effect [9] [%]	Percent Effect [10] [%]	Percent Effect [11] [%]	Percent Effect [12] [%]	Percent Effect [13] [%]	Percent Effect [14]	Percent Effect ([7]; 30 µM) [%]
CC(C)N1CCC2(CCN(C(=O)c3cccnc3)CC2)C1	1.13	10.8	1.7	4.26	-12.5	-9.68	8.6	20.9%	-1.74	-5.59	-24.9	10.3	-2.2		
CC(C)=CCN1C[C@H]2CC[C@@H]1CN(C(=O)c1c[nH]c(=O)c(Cl)c1)C2	-4.07	5.48	4.22	2.02	1.06	-5.16	-8.38	35.6% and 31.4% and 37.8%	7.03	-38	6.25	13.6	-2.95	18.4% and 17.9%	
c1ccc(CN2CC[C@]3(C[C@@H](Oc4ccccn4)CO3)C2)nc1	-4.14	18.7	-1.57	-1.39	-5.45	-0.394	0.233	5.02%	17.7	-36.4	2.13	14.1	-0.948		-12.4

Source: ChEMBL document CHEMBL3988442, “University of Dundee, Small-Polar-MMV Screening Library” (2021)
